Source: PubChem BioAssay AID2391 (Southern Research Specialized Biocontainment Screening …, 2010)
The whole screen tested about 310,000 compounds, of which about 410 (0.13%) were called active. Not shown: some 2% with an inconclusive outcome. The rule behind the calls is not given here. Not all results are given here. Potency and affinity values are given separately.

experiment: inhibition of RSV-induced cytopathic effect – HEp-2 cells, primary 10 µM value included (AID 2391); conditions: at 10 µM, active compounds read high

CPE inhibition, inactive:
CC(C)CNC(=O)c1cccc(NC(=O)Cc2ccc(Br)cc2)c1 15.3%
CC(=O)/C(C#N)=C1\NC(=O)C(Cc2ccc(F)cc2)S1 (configuration not stated) 12.6%
CC(=O)/C(C#N)=C1\NC(=O)C(Cc2ccc(C)c(Cl)c2)S1 (configuration not stated) 15%
CC(=O)/C(C#N)=C1\NC(=O)C(Cc2cc(Cl)ccc2Cl)S1 (configuration not stated) 14%
CCc1ccc(CC2S/C(=C(\C#N)C(C)=O)NC2=O)cc1 (configuration not stated) 6.6%
CC1CCCN(c2nc3c(c(=O)n(C)c(=O)n3C)n2CCSc2nc3ccccc3o2)C1 (configuration not stated) 1.2%
COc1ccccc1NC(=O)C(=O)NCC1COc2ccccc2O1 (configuration not stated) 5.12%
NS(=O)(=O)c1ccc(CCNC(=O)CSc2nc3ccccc3c(=O)n2CCC(=O)N2CCCCC2)cc1 0.56%
c1csc(-c2nc3ccccc3[nH]2)c1 4.14%
Cn1c(=O)c2[nH]c(-c3ccccc3O)nc2n(C)c1=O 9.42%
Cc1cc(=O)[nH]c(-c2ccccc2O)n1 0.17%
c1ccc(-c2nc(-c3cccs3)[nH]c2-c2ccccc2)cc1 1.1%
O=S(=O)(NC(=NCc1ccccc1)c1ccccc1F)c1ccccc1 0.88%
COc1ccc(CNC(=O)CN(Cc2ccc(F)cc2)C(=O)CCC(=O)Nc2nccs2)cc1 0.79%
CC(OC(=O)c1cccc([N+](=O)[O-])c1)C(=O)NCc1ccc2c(c1)OCO2 (configuration not stated) 2.66%
COCc1cc(C)nc(NC2CC(C)(C)NC(C)(C)C2)c1C#N -1.99%
Cn1c2ccccc2c2nnc(SCc3ccc4nonc4c3)nc21 -0.67%
C=CCn1c2ccccc2c2nnc(SCc3ccc4nonc4c3)nc21 3.57%
CCn1c2ccccc2c2nnc(SCC(=O)Nc3c(C)n(C)n(-c4ccccc4)c3=O)nc21 17.8%
CCCn1c2ccccc2c2nnc(SCC(=O)Nc3cc(C)on3)nc21 1.54%
Nc1nnc(COc2cccc(C(F)(F)F)c2)s1 1.04%
COC(=O)c1ccc(C(=O)OC)c(NC(=O)C2CC2)c1 1.03%
COc1ccc2cc(CN(CCCN3CCOCC3)Cc3nnnn3C3CCCC3)c(=O)[nH]c2c1 -0.3%
CCOc1ccccc1N(CC)C(=O)c1ccc2c(=O)n3c(nc2c1)CCCCC3 4.24%
Cc1c(Cl)ccc2c1NC(=O)C21NC(CCC(N)=O)[C@H]2C(=O)N(c3ccc(Cl)cc3)C(=O)[C@H]21 (some centres not stated) 2.04%
C[N+](C)(C)CC/C=C1/c2ccccc2CSc2ccccc21 -0.47%
C/C(=N\O)c1oc2ccc3c(C)cc(=O)oc3c2c1C 21.3%
Cc1ccc(/C(=N\O)c2oc3c(C)c4oc(=O)cc(C)c4cc3c2C)cc1 -1.6%
CCC(Cc1ccccc1)NC(=O)C1CC1 (configuration not stated) -0.41%
O=[N+]([O-])c1ccc(CN2CCN(c3ccc([N+](=O)[O-])cc3)CC2)cc1 8.04%
COc1ccc(CNC(=S)NCc2ccc(OC(C)C)cc2)cc1 3.45%
COc1ccc(Nc2ncccc2C(=O)O)cc1 -0.34%
CC(C)c1ccc(Nc2ncccc2C(=O)O)cc1 10.4%
CCOC(=O)c1c(C)nc2c(c1C)/C(=N/O)CC(C)(C)C2 5.56%
COc1ccccc1CNC(=O)c1ccc(CS(=O)Cc2cccc(Cl)c2)o1 (configuration not stated) 4.42%
Cc1nn(-c2ccc([N+](=O)[O-])cc2)c2c1C(c1ccc(OC(F)F)cc1)N1C(=N2)C(=O)Nc2ccccc21 (configuration not stated) 6.37%
Cc1ccc(C2c3c(C)nn(-c4ccc([N+](=O)[O-])cc4)c3N=C3C(=O)Nc4ccccc4N32)cc1 (configuration not stated) 3.63%
O=C(c1ccc(F)cc1)C1CCN(C(=S)Nc2ccccc2Cl)CC1 2.44%
Cc1cc(C(=O)Nc2c(C)nn(Cc3c(Cl)cccc3Cl)c2C)no1 -0.07%
Cc1nn(Cc2ccc(Cl)cc2)c(C)c1NC(=O)c1cc(C(C)C)on1 7.7%
Cc1cc(C)n2nc(C(=O)N/N=C/c3c4ccccc4cc4ccccc34)nc2n1 3.03%
CCCCN(CC)Cc1c(C)[nH]c2c(ccc3ccccc32)c1=O 0.96%
COc1ccc(S(=O)(=O)NCc2ccco2)cc1N(C)S(=O)(=O)c1ccccc1 2.02%
Cc1ccccc1-c1nnc2c3ccccc3c(C)nn12 -1.91%
COc1ccc(-c2nnc3c4ccccc4c(C)nn23)cc1 4.75%
COc1ccc(S(N)(=O)=O)cc1-c1nnc2c3ccccc3c(C)nn12 6.57%
Cc1nn2c(-c3ccccc3)nnc2c2ccccc12 -0.87%
COc1ccc(S(=O)(=O)NCc2ccco2)cc1NC(=O)c1ccccc1 3.54%
Cc1ccc(N2C(=O)c3ccc(N)cc3C2=O)cc1 1%
COc1cc(SC)ccc1C(=O)Nc1ccc2c(c1)OCCO2 49.8%
CC(=O)Nc1ccc(OCC(O)Cn2nc(C)nc2C)cc1 (configuration not stated) -1.49%
COc1ccc(CN(C(=O)c2oc3cc(C)c(C)cc3c2C)C2CCS(=O)(=O)C2)cc1OC (configuration not stated) 5.1%
Cc1ccc(Cl)cc1NS(=O)(=O)c1ccc2oc(=O)ccc2c1 15.7%
O=C(COC(=O)c1ccc(OC(F)F)cc1)NC(=O)NC1CCCC1 2.84%
CC(=O)Nc1ccc(NC(=O)CCn2nnc3ccccc32)cc1 -1.57%
C=CCNC(=O)COC(=O)c1cc(S(=O)(=O)N2CCCCC2)ccc1Cl 0.67%
O=C(O)c1cc(-c2cccs2)nc2ccc(F)cc12 -0.75%
COc1ccc(-c2cc(C(=O)N3CCCC3)c3ccccc3n2)cc1 3%
COc1ccc(-c2cc(C(=O)O)c3ccccc3n2)c(OC)c1 0.21%
O=C(O)c1cc(-c2ccc(-c3ccc(F)cc3)o2)nc2ccccc12 7.68%
O=S(=O)(c1ccc(C2CCCCC2)cc1)N1CCOCC1 15.3%
O=C(CO/N=C/c1ccccc1)Nc1c(F)c(F)c(F)c(F)c1F 2.75%
COc1ccc(NC(=O)CN(C)C(=O)CCCc2nc3ccccc3s2)cc1 2.07%
Cc1cc(Cl)ccc1OCCCC(=O)N1CCN(C(=O)c2ccco2)CC1 17.5%
Cc1cc(SCC(=O)c2ccccc2)n2ncc(-c3ccccc3)c2n1 4.59%
Cc1ccc2nc(C)cc(SCC(=O)N/N=C/c3ccco3)c2c1 1.6%
COc1ccc(Cn2c(-c3ccc(C)cc3)nc3c(c(=O)c4ccccc4n3C)c2=O)cc1 3.47%
COc1ccc(Cn2c(-c3ccco3)nc3c(c(=O)c4ccccc4n3C)c2=O)cc1 12.4%
CCc1nc2sc3ccccc3c(=O)c2c(=O)n1Cc1ccco1 10.5%
CCCCCc1nc2c(c(=O)c3ccccc3n2C)c(=O)n1Cc1ccc(OC)cc1 56.9%
Cn1c2ccccc2c(=O)c2c(=O)n(Cc3ccco3)c(-c3ccc(C(C)(C)C)cc3)nc21 6.32%
COCCn1c(-c2cccc(Br)c2)nc2c(c(=O)c3ccccc3n2C)c1=O 45.9%
COCCn1c(-c2ccc(Cl)cc2)nc2c(c(=O)c3ccccc3n2C)c1=O 8.68%
COc1ccc(Cn2c(-c3ccccc3C)nc3c(c(=O)c4ccccc4n3C)c2=O)cc1 52.8%
COc1ccc(N2CCN(CCNS(=O)(=O)c3ccc(C)cc3)CC2)cc1 -1.19%
CCCCOc1ccc(Cl)cc1CSc1n[nH]c(C)n1 -1.27%
CC(NC(=O)c1c(F)cccc1Cl)c1ccc(-n2ccnc2)cc1 (configuration not stated) 2.43%
COc1cnn(-c2ccccc2)c(=O)c1SCc1ccc(Cl)c(Cl)c1 5.77%
Fc1ccccc1NC(=S)N1CCN(C/C=C/c2ccccc2)CC1 0.73%
Cc1ccc(C)c(S(=O)(=O)N/N=C/c2ccc(N(C)C)cc2)c1 -0.72%
c1ccc2c(c1)nc1n2CN(Cc2ccc3c(c2)OCO3)CN1 1.87%
Cc1csc(=O)n1CCC(=O)OCC(=O)NNC(=O)c1ccccc1 -2.48%
COc1ccc(CCn2c(C(C)C)nc3c(c(=O)c4ccccc4n3C)c2=O)cc1 4.88%
COc1ccc(CCn2c(-c3ccccc3)nc3c(c(=O)c4ccccc4n3C)c2=O)cc1 2.88%
Cc1ccc(NC(=O)c2cn(-c3cccc(C)n3)cn2)cc1 3.46%
CC(C)C[C@H](NC(=O)c1nc[nH]c1C(=O)N[C@@H](CC(C)C)C(=O)OC(C)(C)C)C(=O)OC(C)(C)C -5.5%
CC(C)C[C@H](NC(=O)c1nc[nH]c1C(=O)NC1CCN(C(=O)OC(C)(C)C)CC1)C(=O)OC(C)(C)C 0.16%
COc1ccc(Cn2cnc3c4cc(F)ccc4n(C)c3c2=O)cc1 1.16%
CC(C)(C)c1cc(NC(=O)c2ccco2)no1 2.28%
Cc1occc1C(=O)Nc1cc(C(C)(C)C)on1 -1.18%
COc1ccc(N(C(=O)CNC(=O)c2ccco2)C(C(=O)NC2CCCC2)c2cccnc2)cc1 (configuration not stated) -0.22%
NC(=O)c1ccsc1NC(=O)COC(=O)C1CC2CCCC(C1)C2=O (configuration not stated) 1.41%
